About 79,000 compounds went through this panel and 15% of them were active in at least one assay; those are over-represented in the sample as a whole. The source made the active and inactive calls. Rule as the data show it: active = growth inhibition above about 70%; inactive = the rest.
What was measured:
[1] = NCI Yeast Anticancer Drug Screen. Data for the sgs1 strain (AID 173);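 also: 0% = growth of vehicle-only control cultures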; conditions: S. cerevisiae sgs1 mutant, hits give high values
Outline: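 Treat defined-mutant yeast with compound; measure growth; calculate inhibition relative to vehicle-treated cells.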

[2] = NCI Yeast Anticancer Drug Screen. Data for the mlh1 rad18 strain (AID 175); conditions: S. cerevisiae mlh1 rad18 strain growth inhibition, hits give high values
Outline: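 Test agents were incubated with a yeast strain of defined genotype (DNA damage repair defect). Inhibition of growth was derived by comparison with vehicle-exposed cultures.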

[3] = NCI Yeast Anticancer Drug Screen. Data for the rad18 strain (AID 177); conditions: S. cerevisiae rad18 mutant growth inhibition, hits give high values
Outline: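 A genetically defined yeast mutant impaired in DNA damage repair was treated with test compounds, then its growth was measured against cultures receiving vehicle alone.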

[4] = NCI Yeast Anticancer Drug Screen. Data for the wt1 strain (AID 149);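 also: 0% = growth of vehicle-treated wt1 cultures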; conditions: S. cerevisiae wt1 strain (SPY 50644) growth inhibition, hits give high values
Outline: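 Readout: yeast growth inhibition, normalised to vehicle controls, in the wt1 strain exposed to test compounds.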

[5] = NCI Yeast Anticancer Drug Screen. Data for the rad50EPP+ strain (AID 151);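 also: 0% = growth of vehicle-treated control cultures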; conditions: S. cerevisiae rad50 mutant strain, hits give high values
Outline: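 Exposing the rad50EPP+ strain to each compound, growth was compared with vehicle-only cultures to give inhibition.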

[6] = NCI Yeast Anticancer Drug Screen. Data for the rad50 strain (AID 155);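 also: 0% = growth of vehicle-only cultures of the same strain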; conditions: S. cerevisiae rad50 strain growth inhibition, hits give high values
Outline: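 Compounds were tested on a yeast strain with an engineered DNA damage repair alteration; the reported value is growth inhibition normalised to vehicle treatment.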

[7] = NCI Yeast Anticancer Drug Screen. Data for the mec2-1 strain (AID 157); conditions: S. cerevisiae mec2-1 strain, hits give high values
Outline: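 Readout is yeast growth inhibition, normalised to vehicle-treated controls, in the mec2-1 strain exposed to compound.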

[8] = NCI Yeast Anticancer Drug Screen. Data for the rad14 strain (AID 159);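 also: 0% = growth of vehicle-treated control cultures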; conditions: S. cerevisiae rad14 strain growth inhibition, hits give high values
Outline: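 Compound-treated yeast with a defined DNA-repair lesion; growth inhibition normalised to vehicle-treated cultures.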

[9] = NCI Yeast Anticancer Drug Screen. Data for the sgs1 mgt1 strain (AID 161);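 also: 0% = growth of cultures given vehicle only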; conditions: S. cerevisiae sgs1 mgt1 strain, hits give high values
Outline: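 This yeast growth screen uses a strain with defined DNA-repair lesions; compound-treated growth is compared with vehicle-treated growth.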

[10] = NCI Yeast Anticancer Drug Screen. Data for the CLN2oe strain (AID 163);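 also: 0% = growth of vehicle-only control cultures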; conditions: S. cerevisiae CLN2oe strain, hits give high values
Outline: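 Values reflect how much compound exposure reduced yeast growth, referenced to vehicle-exposed cells. Assay organism is a strain with a defined genetic change affecting cell-cycle control.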

[11] = NCI Yeast Anticancer Drug Screen. Data for the cln2 rad14 strain (AID 165);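 also: 0% = growth equal to vehicle treated cultures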; conditions: S. cerevisiae cln2 rad14 strain, hits give high values
Outline: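 Relative to vehicle controls, growth inhibition of compound-treated cln2 rad14 yeast was recorded.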

[12] = NCI Yeast Anticancer Drug Screen. Data for the bub3 strain (AID 167); conditions: S. cerevisiae bub3 mutant strain, hits give high values
Outline: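 Growth of a checkpoint-deficient yeast mutant is measured after compound exposure. Values represent inhibition relative to vehicle.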

[13] = NCI Yeast Anticancer Drug Screen. Data for the wt2 strain (AID 169);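 also: 0% = growth of vehicle-treated yeast cultures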; conditions: S. cerevisiae wt2 strain growth inhibition, hits give high values
Outline: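 Values express reduction in yeast growth under compound treatment, referenced to vehicle-treated cells.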

[14] = NCI Yeast Anticancer Drug Screen. Data for the mlh1 strain (AID 171);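 also: 0% = growth of vehicle-treated control cultures of the same strain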; conditions: S. cerevisiae mlh1 strain growth inhibition, hits give high values
Outline: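 Steps: expose the defined-mutant yeast strain to compound; expose a parallel culture to vehicle; measure growth; express compound effect as inhibition relative to the vehicle culture.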

[15] = NCI Yeast Anticancer Drug Screen. Data for the mgt1 strain (AID 153); conditions: S. cerevisiae mgt1 mutant growth inhibition, hits give high values
Outline: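 Genetically defined yeast (mgt1) treated with compound; inhibition of growth expressed against vehicle-treated controls.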

[16] = at 5.0 µM (retest, dose inferred, filed as 0.5)
[17] = at 50.0 µM (retest, dose inferred, filed as 5.0)

Measured: growth inhibition

CC(C)c1ccc(C2NC(=S)NC3=C2c2ccccc2C3=O)cc1 (stereo not drawn)
active: [2]; at 50.0 µM 74.1%
inactive: [1]; at 1.2 µM 23% | [1]; at 3.7 µM 12% | [1]; at 11.0 µM 16% | [1]; at 33.0 µM 26% | [1]; at 100.0 µM 43% | [2]; [16] -36% | [2]; [17] 32% | [3]; at 1.2 µM 2% | [3]; at 3.7 µM 8% | [3]; at 11.0 µM 10% | [3]; at 33.0 µM 13% | [3]; at 100.0 µM 38%

O=C(O)/C=C\C(=O)NNc1ccc(Br)cc1
active: [4]; at 3.7 µM 97% | [4]; at 11.0 µM 99% | [4]; at 33.0 µM 99% | [4]; at 100.0 µM 99% | [5]; at 3.7 µM 78% | [5]; at 11.0 µM 98% | [5]; at 33.0 µM 99% | [5]; at 100.0 µM 99% | [6]; at 11.0 µM 99% | [6]; at 33.0 µM 98% | [6]; [17] 97% | [6]; at 50.0 µM 98.3% | [6]; at 100.0 µM 99% | [7]; at 3.7 µM 90% | [7]; [16] 76% | [7]; at 11.0 µM 99% | [7]; at 33.0 µM 99% | [7]; [17] 99% | [7]; at 50.0 µM 98.2% | [7]; at 100.0 µM 99% | [8]; at 3.7 µM 99% | [8]; at 11.0 µM 99% | [8]; at 33.0 µM 99% | [8]; at 100.0 µM 99% | [9]; [17] 98% | [9]; at 50.0 µM 98.5% | [10]; at 3.7 µM 96% | [10]; at 11.0 µM 99% | [10]; at 33.0 µM 99% | [10]; at 100.0 µM 99% | [11]; [17] 97% | [11]; at 50.0 µM 97.3% | [12]; at 11.0 µM 99% | [12]; at 33.0 µM 99% | [12]; [17] 97% | [12]; at 50.0 µM 98.5% | [12]; at 100.0 µM 99% | [13]; at 3.7 µM 99% | [13]; at 11.0 µM 99% | [13]; at 33.0 µM 99% | [13]; at 100.0 µM 99% | [14]; at 3.7 µM 77% | [14]; at 11.0 µM 98% | [14]; at 33.0 µM 98% | [14]; at 100.0 µM 99% | [1]; at 11.0 µM 99% | [1]; at 33.0 µM 99% | [1]; at 100.0 µM 99% | [2]; [17] 98% | [2]; at 50.0 µM 98.3% | [3]; at 3.7 µM 95% | [3]; at 11.0 µM 98% | [3]; at 33.0 µM 98% | [3]; at 100.0 µM 98%
inactive: [4]; at 1.2 µM 2% | [5]; at 1.2 µM 14% | [6]; at 1.2 µM 8% | [6]; at 3.7 µM 53% | [6]; [16] 10% | [7]; at 1.2 µM 1% | [8]; at 1.2 µM 4% | [9]; [16] 31% | [10]; at 1.2 µM -6% | [11]; [16] 15% | [12]; at 1.2 µM 10% | [12]; at 3.7 µM 60% | [12]; [16] 3% | [13]; at 1.2 µM 13% | [14]; at 1.2 µM -2% | [1]; at 1.2 µM 4% | [1]; at 3.7 µM 66% | [2]; [16] 27% | [3]; at 1.2 µM -2%

CCSc1c2ccccc2c(-c2nc(F)nc(F)n2)n1CCc1ccccc1
inactive: [4]; at 1.2 µM -7% | [4]; at 3.7 µM -4% | [4]; at 11.0 µM 10% | [5]; at 1.2 µM -22% | [5]; at 3.7 µM -17% | [5]; at 11.0 µM -22% | [5]; at 33.0 µM -15% | [5]; at 100.0 µM 3% | [15]; at 1.2 µM -27% | [15]; at 3.7 µM -32% | [15]; at 11.0 µM -29% | [6]; at 1.2 µM -30% | [6]; at 3.7 µM -10% | [6]; [16] -23% | [6]; at 11.0 µM -6% | [6]; [17] 52% | [8]; at 1.2 µM -17% | [8]; at 3.7 µM -12% | [8]; at 11.0 µM 2% | [9]; [16] -15% | [10]; at 1.2 µM -24% | [10]; at 3.7 µM -20% | [10]; at 11.0 µM 4% | [11]; [16] 19% | [12]; at 1.2 µM -11% | [12]; at 3.7 µM -21% | [12]; [16] 0% | [12]; at 11.0 µM -3% | [13]; at 1.2 µM -1% | [13]; at 3.7 µM -2% | [13]; at 11.0 µM 4% | [14]; at 1.2 µM -41% | [14]; at 3.7 µM -34% | [14]; at 11.0 µM -22% | [1]; at 1.2 µM 34% | [1]; at 3.7 µM 32% | [1]; at 11.0 µM 39% | [3]; at 1.2 µM -5% | [3]; at 3.7 µM 0% | [3]; at 11.0 µM 7%
active: [4]; at 33.0 µM 80% | [4]; at 100.0 µM 97% | [15]; at 33.0 µM 81% | [15]; at 100.0 µM 97% | [6]; at 33.0 µM 72% | [6]; at 50.0 µM 87% | [6]; at 100.0 µM 96% | [8]; at 33.0 µM 84% | [8]; at 100.0 µM 97% | [9]; [17] 70% | [9]; at 50.0 µM 87.7% | [10]; at 33.0 µM 89% | [10]; at 100.0 µM 97% | [11]; [17] 70% | [11]; at 50.0 µM 86.6% | [12]; at 33.0 µM 82% | [12]; [17] 88% | [12]; at 50.0 µM 86% | [12]; at 100.0 µM 97% | [13]; at 33.0 µM 77% | [13]; at 100.0 µM 98% | [14]; at 33.0 µM 75% | [14]; at 100.0 µM 97% | [1]; at 33.0 µM 79% | [1]; at 100.0 µM 98% | [3]; at 33.0 µM 75% | [3]; at 100.0 µM 97%
